# This is part of a sample that, as a whole, favours compounds with a hit. Of some 79,000 tested, about 15% had one in any assay. Unmarked numbers belong to inactive results. Active and inactive are the calls of the source. No stated cut-off is given here; in the data, active means growth inhibition above about 70%; inactive means the rest.
# Legend:
# [1] = NCI Yeast Anticancer Drug Screen. Data for the rad52 strain (AID 147);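 further: 0% = growth of vehicle-treated control cultures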; conditions: S. cerevisiae rad52 mutant growth inhibition, stronger effect = higher value
# Summary of the method: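 The repair-mutant yeast strain was incubated with compounds, then growth was read and inhibition derived relative to vehicle.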
# [2] = NCI Yeast Anticancer Drug Screen. Data for the wt1 strain (AID 149);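 further: 0% = growth of vehicle-treated wt1 cultures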; conditions: S. cerevisiae wt1 strain (SPY 50644) growth inhibition, stronger effect = higher value
# Summary of the method: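 Growth inhibition read against vehicle controls after compound exposure of the wt1 yeast strain.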
# [3] = NCI Yeast Anticancer Drug Screen. Data for the rad50EPP+ strain (AID 151);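 further: 0% = growth of vehicle-treated control cultures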; conditions: S. cerevisiae rad50 mutant strain, stronger effect = higher value
# Summary of the method: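 Vehicle-normalised growth inhibition; rad50EPP+ yeast strain, altered in DNA damage repair, compound-treated.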
# [4] = NCI Yeast Anticancer Drug Screen. Data for the mgt1 strain (AID 153); conditions: S. cerevisiae mgt1 mutant growth inhibition, stronger effect = higher value
# Summary of the method: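 Vehicle-normalized growth inhibition is determined in mgt1 yeast, a strain selected for a defined alteration in DNA repair or cell cycle control.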
# [5] = NCI Yeast Anticancer Drug Screen. Data for the rad50 strain (AID 155);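 further: 0% = growth of vehicle-only cultures of the same strain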; conditions: S. cerevisiae rad50 strain growth inhibition, stronger effect = higher value
# Summary of the method: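 Readout: growth inhibition relative to vehicle-treated cultures. Compound exposure was carried out in a genetically defined yeast strain deficient in DNA damage repair.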
# [6] = NCI Yeast Anticancer Drug Screen. Data for the mec2-1 strain (AID 157); conditions: S. cerevisiae mec2-1 strain, stronger effect = higher value
# Summary of the method: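 Mutant yeast (mec2-1) grown with compound; growth inhibition relative to vehicle control reported.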
# [7] = NCI Yeast Anticancer Drug Screen. Data for the rad14 strain (AID 159);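 further: 0% = growth of vehicle-treated control cultures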; conditions: S. cerevisiae rad14 strain growth inhibition, stronger effect = higher value
# Summary of the method: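 Growth inhibition vs vehicle controls; genetically altered yeast strain (DNA damage repair defect) treated with test compounds.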
# [8] = NCI Yeast Anticancer Drug Screen. Data for the sgs1 mgt1 strain (AID 161);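 further: 0% = growth of cultures given vehicle only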; conditions: S. cerevisiae sgs1 mgt1 strain, stronger effect = higher value
# Summary of the method: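 Yeast cells carrying a defined DNA-repair defect were exposed to test compounds. Growth inhibition was measured relative to vehicle-treated controls.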
# [9] = NCI Yeast Anticancer Drug Screen. Data for the CLN2oe strain (AID 163);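 further: 0% = growth of vehicle-only control cultures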; conditions: S. cerevisiae CLN2oe strain, stronger effect = higher value
# Summary of the method: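 Compounds are applied to yeast harbouring a defined cell-cycle control change; reduced growth compared with vehicle-treated controls gives the value.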
# [10] = NCI Yeast Anticancer Drug Screen. Data for the cln2 rad14 strain (AID 165);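 further: 0% = growth equal to vehicle treated cultures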; conditions: S. cerevisiae cln2 rad14 strain, stronger effect = higher value
# Summary of the method: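 Readout is yeast growth inhibition versus vehicle-treated controls, using a strain with cln2 and rad14 alterations exposed to compound.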
# [11] = NCI Yeast Anticancer Drug Screen. Data for the bub3 strain (AID 167); conditions: S. cerevisiae bub3 mutant strain, stronger effect = higher value
# Summary of the method: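 Readout: yeast growth inhibition, expressed relative to vehicle-only wells. The test organism is a mutant strain from a panel with lesions in DNA repair or checkpoint genes.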
# [12] = NCI Yeast Anticancer Drug Screen. Data for the wt2 strain (AID 169);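 further: 0% = growth of vehicle-treated yeast cultures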; conditions: S. cerevisiae wt2 strain growth inhibition, stronger effect = higher value
# Summary of the method: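 Against vehicle-treated controls, the growth of yeast exposed to each compound was compared, and the inhibition was recorded.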
# [13] = NCI Yeast Anticancer Drug Screen. Data for the mlh1 strain (AID 171);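 further: 0% = growth of vehicle-treated control cultures of the same strain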; conditions: S. cerevisiae mlh1 strain growth inhibition, stronger effect = higher value
# Summary of the method: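 Measured: yeast growth. Reference: vehicle-treated controls. Organism: strain with a defined alteration affecting DNA damage repair or cell cycle control, treated with compound.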
# [14] = NCI Yeast Anticancer Drug Screen. Data for the sgs1 strain (AID 173);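 further: 0% = growth of vehicle-only control cultures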; conditions: S. cerevisiae sgs1 mutant, stronger effect = higher value
# Summary of the method: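 Each compound was added to cultures of the altered yeast strain. Growth was recorded, and inhibition was derived by comparison with vehicle controls.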
# [15] = NCI Yeast Anticancer Drug Screen. Data for the mlh1 rad18 strain (AID 175); conditions: S. cerevisiae mlh1 rad18 strain growth inhibition, stronger effect = higher value
# Summary of the method: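 Genetically defined yeast (DNA repair-deficient) exposed to compounds; growth inhibition determined relative to vehicle.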
# [16] = NCI Yeast Anticancer Drug Screen. Data for the rad18 strain (AID 177); conditions: S. cerevisiae rad18 mutant growth inhibition, stronger effect = higher value
# Summary of the method: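 Vehicle-treated cultures served as the baseline for scoring compound-induced growth inhibition in DNA-repair-mutant yeast.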
# [17] = at 5.0 µM (retest, dose inferred, filed as 0.5)
# [18] = at 50.0 µM (retest, dose inferred, filed as 5.0)
smiles,measurement,setting,value
Cc1cc(=O)oc2c(C)c3occc(=O)c3cc12,growth inhibition,[1]; at 1.2 µM,1%
same,growth inhibition,[1]; at 3.7 µM,2%
same,growth inhibition,[1]; at 11.0 µM,17%
same,growth inhibition,[1]; at 33.0 µM,48%
same,growth inhibition,[1]; at 100.0 µM,86% (active)
same,growth inhibition,[2]; at 1.2 µM,4%
same,growth inhibition,[2]; at 3.7 µM,-2%
same,growth inhibition,[2]; at 11.0 µM,0%
same,growth inhibition,[2]; at 33.0 µM,5%
same,growth inhibition,[2]; at 100.0 µM,23%
same,growth inhibition,[3]; at 1.2 µM,-1%
same,growth inhibition,[3]; at 3.7 µM,-1%
same,growth inhibition,[3]; at 11.0 µM,4%
same,growth inhibition,[3]; at 33.0 µM,29%
same,growth inhibition,[3]; at 100.0 µM,67%
same,growth inhibition,[4]; at 1.2 µM,-5%
same,growth inhibition,[4]; at 3.7 µM,3%
same,growth inhibition,[4]; at 11.0 µM,-11%
same,growth inhibition,[4]; at 33.0 µM,-10%
same,growth inhibition,[4]; at 100.0 µM,44%
same,growth inhibition,[5]; at 1.2 µM,-1%
same,growth inhibition,[5]; at 3.7 µM,2%
same,growth inhibition,[5]; [17],24%
same,growth inhibition,[5]; at 11.0 µM,18%
same,growth inhibition,[5]; at 33.0 µM,59%
same,growth inhibition,[5]; [18],67%
same,growth inhibition,[5]; at 50.0 µM,94.3% (active)
same,growth inhibition,[5]; at 100.0 µM,84% (active)
same,growth inhibition,[6]; at 1.2 µM,-2%
same,growth inhibition,[6]; at 3.7 µM,0%
same,growth inhibition,[6]; [17],-6%
same,growth inhibition,[6]; at 11.0 µM,4%
same,growth inhibition,[6]; at 33.0 µM,14%
same,growth inhibition,[6]; [18],21%
same,growth inhibition,[6]; at 50.0 µM,67.2%
same,growth inhibition,[6]; at 100.0 µM,40%
same,growth inhibition,[7]; at 1.2 µM,2%
same,growth inhibition,[7]; at 3.7 µM,2%
same,growth inhibition,[7]; at 11.0 µM,1%
same,growth inhibition,[7]; at 33.0 µM,9%
same,growth inhibition,[7]; at 100.0 µM,28%
same,growth inhibition,[8]; [17],-10%
same,growth inhibition,[8]; [18],8%
same,growth inhibition,[8]; at 50.0 µM,74.4% (active)
same,growth inhibition,[9]; at 1.2 µM,-2%
same,growth inhibition,[9]; at 3.7 µM,-1%
same,growth inhibition,[9]; at 11.0 µM,9%
same,growth inhibition,[9]; at 33.0 µM,6%
same,growth inhibition,[9]; at 100.0 µM,29%
same,growth inhibition,[10]; [17],-17%
same,growth inhibition,[10]; [18],15%
same,growth inhibition,[10]; at 50.0 µM,43.8%
same,growth inhibition,[11]; at 1.2 µM,-1%
same,growth inhibition,[11]; at 3.7 µM,-1%
same,growth inhibition,[11]; [17],12%
same,growth inhibition,[11]; at 11.0 µM,3%
same,growth inhibition,[11]; at 33.0 µM,5%
same,growth inhibition,[11]; [18],19%
same,growth inhibition,[11]; at 50.0 µM,78% (active)
same,growth inhibition,[11]; at 100.0 µM,15%
same,growth inhibition,[12]; at 1.2 µM,-1%
same,growth inhibition,[12]; at 3.7 µM,-2%
same,growth inhibition,[12]; at 11.0 µM,1%
same,growth inhibition,[12]; at 33.0 µM,10%
same,growth inhibition,[12]; at 100.0 µM,32%
same,growth inhibition,[13]; at 1.2 µM,-1%
same,growth inhibition,[13]; at 3.7 µM,4%
same,growth inhibition,[13]; at 11.0 µM,2%
same,growth inhibition,[13]; at 33.0 µM,11%
same,growth inhibition,[13]; at 100.0 µM,48%
same,growth inhibition,[14]; at 1.2 µM,0%
same,growth inhibition,[14]; at 3.7 µM,-2%
same,growth inhibition,[14]; at 11.0 µM,0%
same,growth inhibition,[14]; at 33.0 µM,6%
same,growth inhibition,[14]; at 100.0 µM,34%
same,growth inhibition,[15]; [17],11%
same,growth inhibition,[15]; [18],21%
same,growth inhibition,[15]; at 50.0 µM,63.1%
same,growth inhibition,[16]; at 1.2 µM,-1%
same,growth inhibition,[16]; at 3.7 µM,-4%
same,growth inhibition,[16]; at 11.0 µM,-2%
same,growth inhibition,[16]; at 33.0 µM,7%
same,growth inhibition,[16]; at 100.0 µM,40%
COC(C(O)CO)C(O)C(O)C(=O)NNc1ccccc1 (stereo unspecified),growth inhibition,[1]; at 1.2 µM,12%
same,growth inhibition,[1]; at 3.7 µM,23%
same,growth inhibition,[1]; at 11.0 µM,45%
same,growth inhibition,[1]; at 33.0 µM,61%
same,growth inhibition,[1]; at 100.0 µM,93% (active)
same,growth inhibition,[2]; at 1.2 µM,1%
same,growth inhibition,[2]; at 3.7 µM,5%
same,growth inhibition,[2]; at 11.0 µM,29%
same,growth inhibition,[2]; at 33.0 µM,36%
same,growth inhibition,[2]; at 100.0 µM,66%
same,growth inhibition,[3]; at 1.2 µM,15%
same,growth inhibition,[3]; at 3.7 µM,29%
same,growth inhibition,[3]; at 11.0 µM,37%
same,growth inhibition,[3]; at 33.0 µM,41%
same,growth inhibition,[3]; at 100.0 µM,68%
same,growth inhibition,[4]; at 1.2 µM,-1%
same,growth inhibition,[4]; at 3.7 µM,11%
same,growth inhibition,[4]; at 11.0 µM,29%
same,growth inhibition,[4]; at 33.0 µM,26%
same,growth inhibition,[4]; at 100.0 µM,94% (active)
same,growth inhibition,[5]; at 1.2 µM,35%
same,growth inhibition,[5]; at 3.7 µM,41%
same,growth inhibition,[5]; [17],9%
same,growth inhibition,[5]; at 11.0 µM,68%
same,growth inhibition,[5]; at 33.0 µM,79% (active)
same,growth inhibition,[5]; [18],71% (active)
same,growth inhibition,[5]; at 50.0 µM,96.1% (active)
same,growth inhibition,[5]; at 100.0 µM,96% (active)
same,growth inhibition,[6]; at 1.2 µM,0%
same,growth inhibition,[6]; at 3.7 µM,4%
same,growth inhibition,[6]; [17],7%
same,growth inhibition,[6]; at 11.0 µM,40%
same,growth inhibition,[6]; at 33.0 µM,31%
same,growth inhibition,[6]; [18],76% (active)
same,growth inhibition,[6]; at 50.0 µM,54.4%
same,growth inhibition,[6]; at 100.0 µM,94% (active)
same,growth inhibition,[7]; at 1.2 µM,6%
same,growth inhibition,[7]; at 3.7 µM,9%
same,growth inhibition,[7]; at 11.0 µM,19%
same,growth inhibition,[7]; at 33.0 µM,21%
same,growth inhibition,[7]; at 100.0 µM,84% (active)
same,growth inhibition,[8]; [17],15%
same,growth inhibition,[8]; [18],80% (active)
same,growth inhibition,[8]; at 50.0 µM,94.7% (active)
same,growth inhibition,[9]; at 1.2 µM,8%
same,growth inhibition,[9]; at 3.7 µM,7%
same,growth inhibition,[9]; at 11.0 µM,57%
same,growth inhibition,[9]; at 33.0 µM,62%
same,growth inhibition,[9]; at 100.0 µM,97% (active)
same,growth inhibition,[10]; [17],5%
same,growth inhibition,[10]; [18],68%
same,growth inhibition,[10]; at 50.0 µM,89% (active)
same,growth inhibition,[11]; at 1.2 µM,-1%
same,growth inhibition,[11]; at 3.7 µM,1%
same,growth inhibition,[11]; [17],23%
same,growth inhibition,[11]; at 11.0 µM,26%
same,growth inhibition,[11]; at 33.0 µM,34%
same,growth inhibition,[11]; [18],97% (active)
same,growth inhibition,[11]; at 50.0 µM,96.1% (active)
same,growth inhibition,[11]; at 100.0 µM,93% (active)
same,growth inhibition,[12]; at 1.2 µM,-4%
same,growth inhibition,[12]; at 3.7 µM,22%
same,growth inhibition,[12]; at 11.0 µM,22%
same,growth inhibition,[12]; at 33.0 µM,9%
same,growth inhibition,[12]; at 100.0 µM,86% (active)
same,growth inhibition,[13]; at 1.2 µM,2%
same,growth inhibition,[13]; at 3.7 µM,9%
same,growth inhibition,[13]; at 11.0 µM,44%
same,growth inhibition,[13]; at 33.0 µM,61%
same,growth inhibition,[13]; at 100.0 µM,97% (active)
same,growth inhibition,[15]; [17],28%
same,growth inhibition,[15]; [18],96% (active)
same,growth inhibition,[15]; at 50.0 µM,94.5% (active)
same,growth inhibition,[16]; at 1.2 µM,17%
same,growth inhibition,[16]; at 3.7 µM,49%
same,growth inhibition,[16]; at 11.0 µM,79% (active)
same,growth inhibition,[16]; at 33.0 µM,78% (active)
same,growth inhibition,[16]; at 100.0 µM,97% (active)

# Source: PubChem BioAssay (NCI)
